Reference: PubChem BioAssay AID652126 (The Scripps Research Institute Molecular Screening Center, 2013)
The whole screen tested about 370,000 compounds, of which about 3,700 (1%) were called active.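 How the source made its calls: active means activation above the mean over all tested compounds plus 3 SD (cut at about 0.9% in these data); inactive means the rest.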 Many of the other results were omitted from the sample, so actives are more common in it than they were.

What follows are molecules tested on Nuclear hormone receptor DAF-12 (Strongyloides stercoralis) (assay: S. stercoralis DAF-12 nuclear receptor activators, primary screen, cell-based, luminescence, HEK293, GRIP1 co-expression, lit1-tk-luc (AID 652126;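 further: 0% = DMSO-only wells and 100% = 3 µM delta7-dafachronic acid wells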)). Settings: HEK293 ssDAF-12/GRIP1 lit1-tk-luc reporter, at 6.8 µM, hits give high values, % of 3 µM dafachronic acid response.
With `Cc1cc(OC(=O)c2ccccc2Cl)ccc1N1C(=O)CCC1=O` the activation was -1.58% (inactive). For `COc1ccc2nc(-c3ccccn3)ccc2c1`, the activation was 0.98% (active). With `CCCCOCCCNC(=O)C[C@H]1C[C@@]2(C(=O)OC)C(=C[C@H](C(C)(C)C)O[C@@H]2C)N(CCc2ccc(OC)c(OC)c2)C1=O` the activation was -1.19% (inactive). `COc1cc(/C=C/C(=O)n2cnc3ccccc32)cc(OC)c1OC` was tested, and the activation was -2.15% (inactive). For `Cc1ccc(NC(=O)c2cc([N+](=O)[O-])ccc2Cl)c(O)c1`, the activation was 1.5% (active). With `Cc1ccccc1CSc1nnc(Cn2c(=O)sc3ccccc32)n1C` the activation was -1.22% (inactive). In the case of `CCc1ccc(-c2nnn(Cc3nc4ccccc4s3)n2)cc1`, the activation is reported as -0.71% (inactive). With `O=C(Oc1ccc(-c2nc(-c3ccccn3)no2)cc1)c1ccccc1` the activation was -0.56% (inactive). In the case of `CN1C(=O)/C(=C\c2cc(Br)cs2)c2ccccc21`, the activation is reported as 1.58% (active). In the case of `CCCC[C@H](C(=O)N(CC)c1ccccc1)[C@@H](O)c1ccc2ccccc2c1`, the activation is reported as -1.15% (inactive). For `OCCC1CN(Cc2cnc(-c3ccccc3)s2)CCN1CCc1ccccc1` (stereo not drawn), the activation was -1.41% (inactive). In the case of `CC(=O)Nc1ccc(S(=O)(=O)NC(C)C(=O)OCC(=O)NC2CCCC2)cc1` (stereo not drawn), the activation is reported as -0.65% (inactive). With `C/C(=N/NC(=O)c1ccc(Br)o1)c1ccc(C)o1` the activation was 1.57% (active). With `CN(C)Cc1cn(-c2ccc(-c3noc4c3C(=O)N(CC(=O)N3CCOCC3)CC4)cc2)nn1` the activation was -0.67% (inactive). With `FC(F)(F)c1cccc(Cn2ccc3ccc(-c4ccc5ccn(Cc6ccccc6)c5c4)cc32)c1` the activation was -1.17% (inactive). For `Cc1cc(NS(=O)(=O)c2ccc(NC(=O)CSc3nnc(-c4ccc(C(C)(C)C)cc4)n3Cc3ccco3)cc2)nc(C)n1`, the activation was -1.29% (inactive). With `Nc1nc2c(Br)ccc(Br)c2cc1C(=O)NCCc1ccccc1` the activation was -1.14% (inactive). With `CCCc1nc2c3ccccc3ccn2c1Cc1ccccc1C(F)(F)F` the activation was 1.29% (active). `COc1ccc(C2CC(=O)n3c(nc4ccccc43)S2)cc1OC` (stereo not drawn) was tested, and the activation was -1.19% (inactive). With `Cc1c(C(C)c2ccccc2O)[nH]c2ccccc12` (stereo not drawn) the activation was -0.11% (inactive). In the case of `COC(=O)c1cccc(Cn2ccc3ccc(-c4ccc5ccn(C(=O)c6ccccc6C)c5c4)cc32)c1`, the activation is reported as 0.19% (inactive). In the case of `CCOC(=O)C1CCN(S(=O)(=O)c2ccc3c(c2)N(C(C)=O)CCO3)CC1`, the activation is reported as -1.19% (inactive). `Cc1ccc(C(=O)NNc2ncnc3ccccc23)cc1` was tested, and the activation was 1.85% (active). With `CCCCn1nc(C(=O)Nc2cccc(C(=O)NC3CC3)c2)c2ccccc2c1=O` the activation was -1.7% (inactive). `O=C(O)C1CCN(c2ccc([N+](=O)[O-])cc2[N+](=O)[O-])CC1` was tested, and the activation was 1.84% (active). With `Clc1ccc(-c2cc(-c3ccccn3)on2)c(Cl)c1` the activation was 1.28% (active). For `CC(C)CSc1nnc(-c2cccnc2)n1Cc1ccccc1`, the activation was -1.35% (inactive). For `CCOC(=O)C1(Cc2ccccc2)CCN(Cc2cn(C(C)=O)c3ccccc23)CC1`, the activation was 0.62% (inactive). With `CCCCn1c(SCC(=O)NCC2CCCO2)nc2ccc(N3CCOCC3)cc2c1=O` (stereo not drawn) the activation was -1.75% (inactive). `C/C(=N\NC(=S)NC1CCCCC1)c1ccc(C)o1` was tested, and the activation was -2.41% (inactive). For `Cc1ccc(-c2nc(C3CCCN(S(=O)(=O)c4ccc(Br)s4)C3)no2)cc1` (stereo not drawn), the activation was -1.49% (inactive). In the case of `COc1ccc2c(c1)CN1CN(CCc3ccccc3)S(=O)(=O)CC21` (stereo not drawn), the activation is reported as -0.04% (inactive). `COc1ccc(C(=O)NCC[N+](C)(C)C)cc1` was tested, and the activation was -0.25% (inactive). With `CCOC(=O)c1ccn(S(=O)(=O)c2ccc(C)cc2)c1-c1ccccc1` the activation was -1.27% (inactive). With `Cc1nc2ccc(S(=O)(=O)NCC(=O)O)cc2s1` the activation was -0.93% (inactive). With `O=C(CSc1nnc(-c2cccc(Cl)c2)n1Cc1ccco1)Nc1ccc(OCc2ccccc2)cc1` the activation was -1.14% (inactive). In the case of `CCOC(=O)c1cc2n(c1N)-c1ccccc1C2=O`, the activation is reported as 1.03% (active). In the case of `CCOC(=O)[C@]12CCCC3=C1N(CCC3)C(=O)[C@@H](CC(=O)NCC13CC4CC(CC(C4)C1)C3)C2`, the activation is reported as -0.93% (inactive). `CCOC(=O)c1c(NC(=S)SC)sc(C(=O)N2CCc3ccccc3C2)c1C` was tested, and the activation was -0.64% (inactive). With `CCOc1cc(C)c(S(=O)(=O)NCc2ccccn2)cc1C` the activation was 0.98% (active). In the case of `COC(=O)C[C@@H]1CC[C@H]2[C@@H](COc3ccc(NS(=O)(=O)CC(F)(F)F)cc3C(=O)N2C)O1`, the activation is reported as -1.22% (inactive). With `Cn1c(=O)[nH]c(=O)c2c1nc(CN1CCN(c3ccccc3F)CC1)n2CCc1ccccc1` the activation was -1.22% (inactive). For `NS(=O)(=O)c1ccc2nc(NC(=O)CS(=O)(=O)c3ccc(F)cc3)sc2c1`, the activation was 1.3% (active). `O=S1(=O)c2ccc(Br)cc2OC[C@@H](Cc2ccccc2)N1Cc1cn(Cc2ccco2)nn1` was tested, and the activation was -1.35% (inactive). For `OC(c1ccccc1)c1nc(-c2cnc3ccccc3c2)cs1` (stereo not drawn), the activation was 1.25% (active). For `CC[C@@H](CCC(=O)N(c1ccccc1)c1ccccc1)C1CC1`, the activation was -1.64% (inactive). For `O=C(NCCCc1ccccc1)c1cc(COc2c(F)cccc2F)on1`, the activation was -0.16% (inactive). With `COc1ccc(C(=O)NC2=NCCS2)c(OC)c1` the activation was 1.63% (active). `Cc1cccc(NC(=O)C[C@H]2CC[C@H]3[C@@H](COc4ccc(NC(=O)Nc5ccccc5)cc4C(=O)N3C)O2)c1` was tested, and the activation was -1.84% (inactive). `Cc1c(NC(=O)C(=O)N/N=C/c2cccs2)c(=O)n(-c2ccccc2)n1C` was tested, and the activation was -1.41% (inactive). With `Brc1ccc2nc(-c3ccccc3)c(Cc3ccccc3)n2c1` the activation was -0.45% (inactive). `Cc1ccc(NC(=O)Nc2cc(C)nn2-c2ccccc2)cc1` was tested, and the activation was -0.89% (inactive). In the case of `O=C(NC1CCCCN(Cc2cccc(C(F)(F)F)c2)C1=O)c1ccccc1I` (stereo not drawn), the activation is reported as -1.74% (inactive). `COc1ccc(NC(=O)CC2C(=O)OCC3CCCCN32)cc1Cl` (stereo not drawn) was tested, and the activation was -1.7% (inactive). In the case of `Oc1cc2c(cc1O)CN(C(=S)NCCc1ccc(Cl)cc1)CCC2`, the activation is reported as -1.68% (inactive). For `CC1CCN(C(=O)CCNC(=O)c2ccccc2)CC1`, the activation was -0.14% (inactive). For `O=C(CSc1nnc(COc2ccccc2)n1Cc1ccco1)c1ccc2ccccc2c1`, the activation was -1.35% (inactive). With `Cc1cc(C)cc(NC(=O)N2CCC(N(C)CCC(C)C)CC2)c1` the activation was -1.43% (inactive).
